Screening results from PubChem BioAssay.
JMJD2A Tudor – inhibitors of human JMJD2A Tudor domain; O75164; AlphaScreen JMJD2A-Tudor / H3K4me3 peptide binding; Potency, µM (series often up to 114 µM), for inactives: at the top dose activity change, negative = inhibition, actives largely listed as inhibitors; hit rate 4.4% among 390,000; AID 504339; note: % is set by controls: 0 for no effect and ±100 for the full control effect; nearly all actives have a fitted effect of over 50% in size
BAZ2B block – BAZ2B (human) inhibition; Q9UIF8; AlphaScreen BAZ2B-H3K14Ac peptide displacement; Potency, µM (top dose mostly 114 µM), inactives show at the top dose activity change, negative = inhibition, hits mostly inhibitors; hit rate 4.4% among 360,000; AID 504333; note: % is set by controls: 0 for no effect and ±100 for the full control effect; nearly all actives have a fitted effect of over 60% in size
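Protein-peptide AlphaScreen: BAZ2B 50 nM, b-H3K14Ac 50 nM, 1x PBS pH 7.4 + 0.01% Tween-20. Preincubation 30 min RT; cpd 30 min RT (top 110 uM); beads 20 min RT, light-protected.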
G9a inh – inhibitors of human histone lysine methyltransferase G9a | Q96KQ7 | hit rate 8.8% among 350,000 | G9a H3K9 monomethylation, AlphaScreen, 2 h | Potency, µM (series often up to 102 µM), without a hit: top-dose activity, negative = inhibition, actives largely listed as inhibitors; note: % is set by controls: 0 for no effect and ±100 for the full control effect; nearly all actives have a fitted effect of over 75% in size
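AlphaScreen detection with an anti-monomethyl H3K9 antibody quantified product after a 2 h room-temperature reaction containing 500 nM biotinylated H3K9 peptide, 20 µM SAM and 20 nM enzyme, which had been preincubated 15 min with compound.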
L3MBTL1 inh – blocks human L3MBTL1; AlphaScreen L3MBTL1–H3K9me1 peptide binding; Potency, µM (doses to about 57.1 µM), inactives show at the highest dose activity, negative = inhibition, actives largely listed as inhibitors; hit rate 0.66% among 230,000; note: % is set by controls: 0 for no effect and ±100 for the full control effect; nearly all actives have a fitted effect of over 60% in size
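AlphaScreen proximity signal between nickel-chelate acceptor and streptavidin donor beads (final 10 ug/mL) reports binding of 50 nM L3MBTL1 to 75 nM biotin-H3 K9me1 peptide; complex incubated with compounds 30 min at room temperature; cefsulodin titration as control.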
Sfp inh – blocks B. subtilis Sfp PPTase activity; Q9F4F7; Biochemical Sfp PPTase activity, qHTS; Potency, µM, without a hit: largest response in the series, negative = inhibition, usual class: inhibitors; hit rate 3.5% among 310,000; AID 1490;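 note: the enzyme is Sfp with the accession as filed and its product quenches rhodamine fluorescence; 0% = enzyme reaction without inhibitor and -100% = no enzyme wells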
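Sfp 15 nM + cpd, 15 min RT; start w/ rhodamine-CoA 5 uM, BHQ-2-YbbR 12.5 uM (final); 50 mM Hepes pH 7.6, 10 mM MgCl2, 0.01% NP-40, 0.01% BSA; read 525/598 nm at 0 and 30 min.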
HP1b chromo inh – HP1-beta chromodomain-methylated histone interaction inhibition; P83916; AlphaScreen HP1-beta / biotin-H3K9me3 peptide binding; Potency, µM (titrated, usually from 114 µM), for inactives: at the highest dose activity change, negative = inhibition, usual class: inhibitors; hit rate 0.56% among 390,000; AID 540317; note: nearly all actives have a fitted effect of over 70% in size
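Compound inhibition of the preformed complex between 50 nM HP1-beta and 50 nM biotinylated H3K9me3 peptide was read by AlphaScreen. Buffer was PBS pH 7.4 with 0.01% Tween-20. Incubations ran 30 min at room temperature, with 10 ug/mL donor/acceptor beads.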
Active calls of the source: *; ? = inconclusive; / = no result given; [ ] = remark or other dose. This is a sample that favours compounds with a hit; in the whole collection about 12% have one here. Calls come from the whole dose curve; as a rule, active = well fitted curve in the direction sought with a large enough effect; inconclusive = small, poorly fitted or top-dose-only effect, or another doubt; inactive = no such curve, though single readings can be large; an effect the other way counts as inactive or inconclusive. Potency is the fitted concentration of half-maximal effect.

SMILES	JMJD2A Tudor	BAZ2B block	G9a inh	L3MBTL1 inh	Sfp inh	HP1b chromo inh
CCOc1ccc(-c2cccc(NS(=O)(=O)c3c(C)cc(C)cc3C)c2)nn1	-19%	-17%	-5%[59 µM]	/	/	15%[57 µM]
CCC(CO)N=CC1=C(O)CC(C)(C)CC1=O (configuration not stated)	-11%	-1%	71µM*	-2%	8%	20%
Cc1cc(C)c(OCCCNCc2ccccc2)c(Br)c1	25µM*	50µM*	13µM*	3%	-24%	?
CCS(=O)(=O)N1CCN(c2cc3c(cc2[N+](=O)[O-])n(C)c(=O)n3C)CC1	-31%	56µM*	?	/	6%	-22%
CSC1=NC2(CCCCC2)C2=C(CCCC2)N1	-14%	13%	45µM*	1%	11%	25%
Cc1cccc(-c2nc(=S)c3c(n2Cc2ccco2)CCCC3)c1	-15%	-20%	?	/	20µM*	1%
C=CCn1c(SCCCc2ccccc2)nc2c1c(=O)[nH]c(=O)n2C	-5%	-4%	45µM*	-2%	-16%	11%
Oc1ccc(C(=S)N2CCCC2)cc1	-6%	-3%	/	10%	20µM*	-19%
CCC(=O)Nc1nnc(Sc2ccc(N(C)C)cc2)s1	-32%	-29%	?	-7%	0%	9%
Clc1ccccc1-c1nc(Nc2ccncc2)c2ccccc2n1	/	/	16%[0.501 µM]	/	-4%	/
Cc1cc(Br)ccc1NC(=O)Cn1cc(S(=O)(=O)N2CCN(c3ccccc3F)CC2)c2ccccc2c1=O	-13%	1%	-3%[59 µM]	/	/	21%
O=[N+]([O-])c1cc(CSC2=NCCN2)ccc1O	-11%[11.4 µM]	?	25µM*	/	-19%	2%
COc1ccccc1N1CCN(C(=O)c2cc(C(C)(C)C)oc2C)CC1	-24%	-18%	?	-12%	-22%	-10%
N#CCC(=O)N/N=C/c1coc2ccccc2c1=O	-5%	0%	/	/	-6%	24%
NC(=O)N/N=C/c1coc2ccc(O)cc2c1=O	-15%	-16%	/	46%	-14%	52%
COC(=O)C1(CO)NC(c2ccc(C)cc2)C2C(=O)N(c3ccccc3)C(=O)C21 (configuration not stated)	9%	-2%	4%	1%	19%	18%
O=C(COC(=O)c1ccccc1Nc1cccc(C(F)(F)F)c1)NCc1ccco1	56µM*	45µM*	28µM*	?	-5%	?
COc1cccc(C2CC(=O)N3CN(c4cccc(Cl)c4C)CSC3=C2C#N)c1OC (configuration not stated)	16µM*	25µM*	1.8µM*	/	3.5µM*	?
COC(=O)c1nc(NC2=NCCCCC2)n[nH]1	79µM*	1%	?	1%	-16%	-15%
CCOc1ccc(-c2csc(NC(=O)c3ccco3)n2)cc1	-22%	-6%	40µM*	0%	-7%	11%
CC(=O)c1ccc(NC(=O)CSc2nccn2Cc2ccc3c(c2)OCO3)cc1	-32%	?	18%[59 µM]	/	/	8%[57 µM]
CCCCSc1nc(CCC)cc(=O)[nH]1	-11%	0%	?	/	5%	21%
CCCCNc1nc2c(-c3cccc(C)c3)nnn2c2ccccc12	-13%	1%	0%[59 µM]	/	/	49%
CC(C)CCNC(=O)c1ccc(Cn2c(=O)c3cccn3c3cccnc32)cc1	-10%	?	-6%[59 µM]	/	/	11%
COc1cccc(NC(=S)/C(=C(\[O-])c2ccc([N+](=O)[O-])cc2)[n+]2ccccc2)c1	-18%[11.4 µM]	50µM*	45µM*	-22%	?	-9%
SMILES	JMJD2A Tudor	BAZ2B block	G9a inh	L3MBTL1 inh	Sfp inh	HP1b chromo inh
CC1CN(C(=O)CCC(=O)NCc2ccc(F)cc2)c2cc(Cl)ccc2O1 (configuration not stated)	-14%	-19%	-20%[59 µM]	/	/	1%
N#CC(c1cccc(Cl)c1)c1ccc2c(C(F)(F)F)cc(C(F)(F)F)nc2n1 (configuration not stated)	28µM*	10µM*	14µM*	/	-2%	10µM*
O=[N+]([O-])c1ccc2nc(-c3ccccc3)oc2c1	-19%	-28%	40µM*	?	12%	8%
CCCCNC(=O)c1cc2cc(OC)ccc2[nH]1	-19%	-3%	-13%	3%	1%	37%
O=C1/C(=C\c2ccc(O)c(O)c2)C(c2ccccc2)=NN1c1ccccc1	14µM*	8.9µM*	4µM*	14µM*	50µM*	?
COCc1cc(=O)[nH]c(-c2ccccc2OC(F)(F)F)n1	0%	3%	1%	13%	22%	47%
COc1ccc(-c2n[nH]c(=S)n2-c2ccc3c(c2)OCCO3)cc1	3.2µM*	-33%	1.8µM*	8%	?	?
CCOc1ccccc1-c1nnc2n1N=C(c1ccccc1OC)CS2	-28%	/	/	/	-7%	/
C#CCOCCOCCOCCNc1nc(N2CCN(C(=O)C([C@@H](C)O)n3cc([C@@H](N)CCCCN)nn3)CC2)nc(N2CCN(C(=O)[C@H](CCC(=O)O)n3cc([C@@H](N)[C@H](C)CC)nn3)CC2)n1 (some centres not stated)	89µM*	/	/	?	/	18%
Cc1ccc(S(=O)(=O)NNC(=O)c2ccccc2O)cc1	3.2µM*	1%	-9%[59 µM]	-7%	4%	4%
COc1cccc(CNc2ccc3[nH]c(=O)[nH]c3c2)c1OCc1ccccc1	40µM*	45µM*	/	-18%	-23%	?
CCN(CC)c1nc(N)c2c(N)nc3c(c2c1C#N)CC(c1ccccc1)O3 (configuration not stated)	-15%	16%	37%[59 µM]	-2%	-9%	37%
CC1CCN(C(=S)c2ccc(O)cc2)CC1	-31%	8%[57.1 µM]	35µM*	-8%	56µM*	-3%
NC(=O)CSC1=N/C(=C\c2ccco2)C(=O)N1c1ccc(OC(F)F)cc1	?	-37%	?	-25%	-4%	22%
CCCCc1nc2c(c3c1C[C@H](C)OC3)CN(S(=O)(=O)c1ccc(NC(C)=O)cc1)CC2	/	/	/	/	0%	/
CCc1cccc(C)c1NC(=S)NCc1ccc2c(c1)cc(C)n2C	50µM*	25µM*	40µM*	-28%	9%	-18%
Cc1ccc(C2=NS(=O)(=O)N(C)C(C(=O)NCc3cccs3)=C2)cc1	-29%	-38%	7%	-6%	4%	4%
CN(C)Cc1ccccc1-c1cncnc1Nc1ccncc1	/	/	12%[0.501 µM]	/	8%	/
O=C(COC(=O)/C=C/c1cc(Br)ccc1F)Nc1ccc2[nH]c(=O)[nH]c2c1	-6%	0%	?	-5%	/	20%
